Test results reported in PubChem BioAssay (NCATS).
Records with an inconclusive call do not appear. Values without a mark were called inactive. Calls follow the shape of the full dose curve.

Assay: qHTS for inhibitors of Rabies Virus screened against the NCATS CANVASS Library (AID 1347402); also: 0% is about no effect
Conditions: Rabies virus infection cell assay; series mostly up to 45.9 µM; activity change, negative = inhibition: at the top concentration

Structure (SMILES)	activity change, negative = inhibition
COc1ccc2cc(NC(=O)C3=NO[C@H]4[C@H](O)C=C[C@@H](Cl)[C@@]4(O)C3)c(=O)oc2c1OC	-7.85%
C=C[C@](Cl)(CBr)CCC=C(C)C	-1.66%
CN1CCc2cc3c(c4c2[C@H]1[C@@H](O)c1ccccc1-4)OCO3	-21.3%
CC(C)[C@]12CC[C@@]3(C)[C@H](C)CC[C@H](O)[C@@]3(CC1)c1cc3c(cc12)[nH]c1ccccc13	-5.28%
CC(C)(Br)[C@@H](Cl)C[C@H](Br)[C@](C)(Cl)/C=C/Br	-28.5%
C/C=C1/C2=CCCN3C(=O)O[C@H]([C@H]1O)[C@H]23	-7.1%
C=C[C@]1(C)CC[C@@H]([C@H](C)C(=O)CC=C(C)C)O1	3.96%
C=C[C@]1(C)CC[C@@H]([C@H](C)C(=O)/C=C/C(C)C)O1	-3.71%
CC(C)=CCCC(C)(O)[C@H]1CC=C(C)C(O)C1 (some centres undefined)	0.373%
